Consider ten sequences from paper PMC8384837, “Expanding the binding specificity for RNA recognition by a PUF domain”.

What all share (assay): yeast three-hybrid, YBZ-1, SC-Leu-His + 0.5 mM 3-AT, 4 days
Holding throughout (settings): tags: N-Gal4 AD-HA kept; label: inside an RPR1-promoter hybrid RNA with tandem MS2 sites; ssRNA

One experiment addresses PUM1 PUF domain R5-DKQ (Homo sapiens, UniProt Q14671 828-1176, C1007D;R1008K). Summed up:
(§1)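 The interaction score is the logarithmic change in variant frequency from input to selection. It uses log2, with a pseudocount of 1 for absent variants, and frequencies came from PCR-amplified, Illumina-sequenced repeat regions. The libraries were Pumilio-1 PUF domains randomized at the three base-contacting residues per repeat, co-expressed with matching RNA elements in strain YBZ-1 (LexA–MS2 coat fusion, HIS3 reporter). Plating lasted four days on SC-Leu (input) or SC-Leu-His + 0.5 mM 3-AT (selection).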

The target in a further experiment is PUM1 PUF domain R5-FRC (Homo sapiens, UniProt Q14671 828-1176, C1007F;Q1011C). Summed up: as §1
A further experiment addresses PUM1 PUF domain R5-KQD (Homo sapiens, UniProt Q14671 828-1176, C1007K;R1008Q;Q1011D). Summed up: as §1
Another experiment addresses PUM1 PUF domain R3-LFG (Homo sapiens, UniProt Q14671 828-1176, C935L;R936F;Q939G). Summed up:
as §1

The next experiment addresses PUM1 PUF domain R4-GNC (Homo sapiens, UniProt Q14671 828-1176, N971G;H972N;Q975C). Summed up:
as §1

In a further experiment the target is PUM1 PUF domain R8-PWH (Homo sapiens, UniProt Q14671 828-1176, N1122P;Y1123W;Q1126H). Summed up: as §1
The next experiment has as its target PUM1 PUF domain R1-RVT (Homo sapiens, UniProt Q14671 828-1176, S863R;R864V;Q867T). Summed up: as §1
The next experiment concerns the target PUM1 PUF domain R7-EHG (Homo sapiens, UniProt Q14671 828-1176, S1079E;N1080H;E1083G). The method in brief: as §1
The target of the next experiment is PUM1 PUF domain R1-SPR (Homo sapiens, UniProt Q14671 828-1176, R864P;Q867R). The method in brief:
as §1

The next experiment deals with PUM1 PUF domain R1-KNS (Homo sapiens, UniProt Q14671 828-1176, S863K;R864N;Q867S). The method in brief:
as §1

With “GGCUAGAACUAGUGGAUCCCCCGGCGCCCGGCGGCUCGAGCCCGGGUAAGUGUCAAUAGUCUGCAUGCCGCCGGGCGCCAUGCCUGCAGGUCGACUCUAGAAAACAUG”, the values for the binding signal with PUM1 PUF domain R5-DKQ, with PUM1 PUF domain R5-FRC and with PUM1 PUF domain R5-KQD were 5.31 log2 enrichment (interaction score), 3.83 log2 enrichment (interaction score) and 2.75 log2 enrichment (interaction score), respectively. For “GGCUAGAACUAGUGGAUCCCCCGGCGCCCGGCGGCUCGAGCCCGGGUAAGUGUAAUUAGUCUGCAUGCCGCCGGGCGCCAUGCCUGCAGGUCGACUCUAGAAAACAUG”, in the experiment with PUM1 PUF domain R3-LFG, the binding signal is 1.87 log2 enrichment (interaction score). As for “GGCUAGAACUAGUGGAUCCCCCGGCGCCCGGCGGCUCGAGCCCGGGUAAGUGUACAUAGUCUGCAUGCCGCCGGGCGCCAUGCCUGCAGGUCGACUCUAGAAAACAUG”, in the experiment with PUM1 PUF domain R4-GNC, the binding signal is 3.28 log2 enrichment (interaction score). In the case of “GGCUAGAACUAGUGGAUCCCCCGGCGCCCGGCGGCUCGAGCCCGGGUAAGUGUAAAUAGUCUGCAUGCCGCCGGGCGCCAUGCCUGCAGGUCGACUCUAGAAAACAUG”, the binding signal in the experiment with PUM1 PUF domain R8-PWH was 2.69 log2 enrichment (interaction score); with PUM1 PUF domain R4-GNC, 1.09 log2 enrichment (interaction score); in the experiment with PUM1 PUF domain R3-LFG it was 1.41 log2 enrichment (interaction score). Turning to “GGCUAGAACUAGUGGAUCCCCCGGCGCCCGGCGGCUCGAGCCCGGGUAAGUGUAAGUAGUCUGCAUGCCGCCGGGCGCCAUGCCUGCAGGUCGACUCUAGAAAACAUG”, the binding signal with PUM1 PUF domain R3-LFG is 4.75 log2 enrichment (interaction score). Consider “GGCUAGAACUAGUGGAUCCCCCGGCGCCCGGCGGCUCGAGCCCGGGUAAGUGUAAAUGGUCUGCAUGCCGCCGGGCGCCAUGCCUGCAGGUCGACUCUAGAAAACAUG”, for which the binding signal in the experiment with PUM1 PUF domain R1-RVT is 3.15 log2 enrichment (interaction score).

With “GGCUAGAACUAGUGGAUCCCCCGGCGCCCGGCGGCUCGAGCCCGGGUAAGUCUAAAUAGUCUGCAUGCCGCCGGGCGCCAUGCCUGCAGGUCGACUCUAGAAAACAUG”, the binding signal with PUM1 PUF domain R7-EHG is 5.15 log2 enrichment (interaction score). For the sequence “GGCUAGAACUAGUGGAUCCCCCGGCGCCCGGCGGCUCGAGCCCGGGUAAGUGUAAAUUGUCUGCAUGCCGCCGGGCGCCAUGCCUGCAGGUCGACUCUAGAAAACAUG”, the binding signal with PUM1 PUF domain R1-SPR is 1.48 log2 enrichment (interaction score); with PUM1 PUF domain R1-RVT, 4.35 log2 enrichment (interaction score); with PUM1 PUF domain R1-KNS it was 3.86 log2 enrichment (interaction score).

Consider “GGCUAGAACUAGUGGAUCCCCCGGCGCCCGGCGGCUCGAGCCCGGGUAAGUGUAUAUAGUCUGCAUGCCGCCGGGCGCCAUGCCUGCAGGUCGACUCUAGAAAACAUG”, for which, in the experiment with PUM1 PUF domain R4-GNC, the binding signal was 3.99 log2 enrichment (interaction score). “GGCUAGAACUAGUGGAUCCCCCGGCGCCCGGCGGCUCGAGCCCGGGUAAGUGUAAAUCGUCUGCAUGCCGCCGGGCGCCAUGCCUGCAGGUCGACUCUAGAAAACAUG”: the binding signal in the experiment with PUM1 PUF domain R1-SPR was 2.62 log2 enrichment (interaction score); with PUM1 PUF domain R1-RVT, 5.15 log2 enrichment (interaction score).
